# Data reported in PubChem BioAssay (NCI).
# Compounds without any hit were thinned out: in the full panel of roughly 83,000, 20% have a hit.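 In brief: 96-well plates, 48 h treatment, single concentration, percent growth endpoint.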 Active and inactive are the calls of the source. How the source made its calls: active means growth percent below 10; inactive means the rest.
# What was measured:
# Test in all cases: NCI-60 one-dose screen, 48 h (100 = growth as untreated, 0 = no growth, -100 = all killed)
# Details in all cases: 10 µM unless noted
# [1] = system: SK-MEL-2 melanoma
# [2] = system: EKVX NSCLC
# [3] = system: SN12C renal
# [4] = system: UO-31 renal
# [5] = system: TK-10 renal
# [6] = system: ACHN renal
# [7] = system: CAKI-1 renal
# [8] = system: A498 renal
# [9] = system: MOLT-4 leukemia
# [10] = system: SR leukemia
# [11] = system: OVCAR-8 ovarian
# [12] = system: OVCAR-5 ovarian
# [13] = system: OVCAR-4 ovarian
# [14] = system: SK-OV-3 ovarian
# [15] = system: IGROV1 ovarian
# [16] = system: OVCAR-3 ovarian
# [17] = system: HS 578T breast
# [18] = system: NCI/ADR-RES ovarian
# [19] = system: RPMI-8226 leukemia
Compound,growth [1],growth [2],growth [3],growth [4],growth [5],growth [6],growth [7],growth [8],growth [9],growth [10],growth [11],growth [12],growth [13],growth [14],growth [15],growth [16],growth [17],growth [18],growth [19]
Cn1cc(-c2csc(-c3cccc(F)c3)n2)c2cccnc21,-51.7% [100 µM] (active),21.3% [100 µM] (inactive),-65% [100 µM] (active),-27.7% [100 µM] (active),-52.7% [100 µM] (active),-31.8% [100 µM] (active),-57.2% [100 µM] (active),-84.2% [100 µM] (active),4.1% [100 µM] (active),0.511% [100 µM] (active),1.57% [100 µM] (active),-52.4% [100 µM] (active),-44.8% [100 µM] (active),-20.8% [100 µM] (active),-22.6% [100 µM] (active),-44.7% [100 µM] (active),15.9% [100 µM] (inactive),-34.4% [100 µM] (active),
CCOC(=O)c1c2c(n3ccc(NC(=O)OC(C)(C)C)cc13)C(=O)c1ncccc1C2=O,9.26% (active),-39.8% (active),-31% (active),-76.4% (active),6.15% (active),-41% (active),-3.67% (active),-0.0751% (active),,7.58% (active),-11.4% (active),-5.26% (active),11.9% (inactive),-32.9% (active),-4.89% (active),-33.6% (active),-25.3% (active),-35.9% (active),-6.66% (active)
COc1ccc(C(=O)/C=C/c2c(C(F)(F)F)nc3sccn23)cc1OC,80.4% (inactive),37.1% (inactive),29% (inactive),61.1% (inactive),58.1% (inactive),26.5% (inactive),2.75% (active),94.7% (inactive),-16.6% (active),,18.6% (inactive),44.6% (inactive),25.5% (inactive),9.87% (active),81.9% (inactive),-33.9% (active),-5.99% (active),4.94% (active),
Cc1cc(NCc2cc(Nc3ccnc4cc(Cl)ccc34)ccc2F)nc(N2CCN(C)CC2)n1,-70.7% (active),31% (inactive),36.8% (inactive),-8.37% (active),-16% (active),5.12% (active),61.8% (inactive),-26.8% (active),,-14.4% (active),12.1% (inactive),9.47% (active),18.7% (inactive),29.5% (inactive),8.72% (active),-17.4% (active),-7.51% (active),16.8% (inactive),-23.9% (active)
CC(=O)OC1CCC2(C)C(=CC3C4CCC(=O)C4(C)CCC32)C1 (stereo unspecified),93% (inactive),109% (inactive),96.4% (inactive),96.2% (inactive),108% (inactive),101% (inactive),101% (inactive),154% (inactive),103% (inactive),,97.3% (inactive),100% (inactive),103% (inactive),105% (inactive),105% (inactive),109% (inactive),119% (inactive),104% (inactive),89.3% (inactive)
N#Cc1c(-c2cccc(Cl)c2)cc(-c2cccc(Cl)c2)[nH]c1=O,67% (inactive),89% (inactive),82.8% (inactive),74% (inactive),96.7% (inactive),93.4% (inactive),63.6% (inactive),47% (inactive),,29.6% (inactive),,101% (inactive),68.4% (inactive),82.6% (inactive),70.8% (inactive),64.1% (inactive),56.8% (inactive),64.6% (inactive),57.2% (inactive)
CCc1ccccc1-n1c(N)c(C#N)c(-c2ccc(N(C)C)cc2)c(C#N)c1=O,112% (inactive),90.4% (inactive),96.8% (inactive),85.3% (inactive),99.6% (inactive),94.8% (inactive),93.6% (inactive),94.2% (inactive),,,101% (inactive),97% (inactive),99% (inactive),107% (inactive),90.8% (inactive),97% (inactive),92.2% (inactive),94.8% (inactive),74.7% (inactive)
O=C(COc1ccc(/C=C2\Oc3ccccc3C2=O)cc1)Nc1nc2c(s1)CCCC2,84% (inactive),26.4% (inactive),46% (inactive),-59.9% (active),79.7% (inactive),65.5% (inactive),-98.4% (active),110% (inactive),,-90.7% (active),6.97% (active),61.7% (inactive),75.6% (inactive),27.3% (inactive),,29.3% (inactive),69.2% (inactive),78.8% (inactive),-86.3% (active)
CC(CCc1ccc(Cl)c(Cl)c1)NCc1ccc(C(C)(C)C)cc1 (stereo unspecified),105% (inactive),102% (inactive),91.9% (inactive),78.6% (inactive),78.4% (inactive),92.7% (inactive),85.9% (inactive),90.8% (inactive),,-10.5% (active),85.8% (inactive),91.3% (inactive),88.1% (inactive),93.6% (inactive),90.3% (inactive),98.2% (inactive),85.2% (inactive),86.3% (inactive),74.5% (inactive)
COc1cccc(-c2nn(-c3ccccc3)cc2-c2ccnc(NCCCNC(=O)c3cccc(C(F)(F)F)c3)c2)c1,33.4% (inactive),48.9% (inactive),45.5% (inactive),10.9% (inactive),26.9% (inactive),31.7% (inactive),51.4% (inactive),43.6% (inactive),,-29% (active),22.4% (inactive),71.6% (inactive),31.3% (inactive),28.3% (inactive),58.8% (inactive),41.4% (inactive),33.7% (inactive),22.6% (inactive),9.33% (active)
COc1cc(N2C(=O)c3nccnc3C2=O)cc(OC)c1OC,95.5% (inactive),104% (inactive),94.1% (inactive),87.5% (inactive),100% (inactive),112% (inactive),97.3% (inactive),87.2% (inactive),94.5% (inactive),,104% (inactive),109% (inactive),105% (inactive),103% (inactive),98.2% (inactive),120% (inactive),104% (inactive),104% (inactive),97.6% (inactive)
COc1cc(-c2nn(-c3ccccc3)cc2-c2ccnc(NCCNS(=O)(=O)c3ccc(Cl)cc3)n2)ccc1Cl,61.2% (inactive),37% (inactive),26.8% (inactive),21.2% (inactive),43% (inactive),15.4% (inactive),28.9% (inactive),32% (inactive),,-19.4% (active),36.1% (inactive),68.8% (inactive),38.3% (inactive),22.7% (inactive),38.2% (inactive),35.1% (inactive),58.4% (inactive),31.7% (inactive),35% (inactive)
CN(C)c1ccc(-c2ccc3[nH]c(=O)nc(-c4ccccc4)c3c2)cn1,22.8% (inactive),58.5% (inactive),50.7% (inactive),53% (inactive),82.8% (inactive),47.9% (inactive),49.6% (inactive),52.3% (inactive),,16.2% (inactive),63.8% (inactive),65.9% (inactive),70.4% (inactive),63.5% (inactive),49.7% (inactive),5.38% (active),55.6% (inactive),49.4% (inactive),56.5% (inactive)
COc1ccc2oc3c(C)c4c(c(C)c3c2c1)C(=O)N(Cc1ccccc1)C4=O,105% (inactive),92.9% (inactive),89.8% (inactive),80.7% (inactive),120% (inactive),88.3% (inactive),81.1% (inactive),109% (inactive),106% (inactive),,91.2% (inactive),99.9% (inactive),90.7% (inactive),103% (inactive),94.6% (inactive),89.3% (inactive),85.5% (inactive),95.3% (inactive),100% (inactive)
C[C@@]1(CCC#N)[C@H]2CC[C@@H]3[C@H]4[C@H](C(=O)/C=C/c5cccnc5)CC[C@]4(C#N)CC[C@@]3(C)[C@]2(C)CC[C@H]1C(=O)/C=C/c1cccnc1,77.7% (inactive),98.1% (inactive),65.4% (inactive),87.3% (inactive),101% (inactive),56.3% (inactive),68.7% (inactive),99% (inactive),,12.9% (inactive),34.7% (inactive),136% (inactive),69.1% (inactive),89.7% (inactive),45.7% (inactive),39.9% (inactive),78.4% (inactive),65.1% (inactive),-2.94% (active)
